Source: PubChem BioAssay
Measles CPE – compounds protecting cells from measles virus cytopathic effect, primary screen, measles RdRp inhibitor project, single point, MLSMR library, absorbance; actives 1.5% (n = 140,000); Measles virus-infected cells, CPE protection; protection (pct of control), % at 4 µM; in the data active = protection mostly above about 24%, no sharp cut-off; inactive = mostly below about 26%
KCC2 mod – KCC2 cotransporter modulators, thallium flux, primary screen, cell-based, HEK293 KCC2, FluoZin-2 fluorescence, MLSMR; actives 2.2% (n = 190,000); B-score of Tl+ flux slope (higher = more flux/activation; lower = inhibition) at 10 µM; KCC2 cells, thallium flux FluoZin-2 fluorescence;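 active = thallium flux slope and its plate-corrected score both differing from the plate sample mean at a set confidence after two filtering rounds, in either direction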;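 also: slope of fluorescence scaled to starting intensity during 10 to 20 s after thallium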
HSV augment – enhancers of HSV replication in host cells, fold increase, host cell viability | maximum fold increase | HSV replication augmentation in cells | actives 0.005% (n = 220,000); in the data active = maximum fold increase above about 1.5; inconclusive = no clear call, values can overlap the other calls; tested in PC3 cells
ROMK primary – ROMK potassium channel modulators, primary screen, cell-based, thallium flux, MLSMR library; ATP-sensitive inward rectifier potassium channel 1 (Homo sapiens), P48048; Tet-inducible ROMK, thallium flux fluorescence; actives lie on both sides; B-score at 10 µM; actives 2% (n = 130,000); AID 1918, 2009;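 active = signal ratio slope over the read window, or its plate-corrected B-score, at least 3 SD from the plate mean, either direction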;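 also: B-score of the F/F0 ratio slope over 7 to 12 s after thallium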
Target sequence (P48048 whole entry, looked up): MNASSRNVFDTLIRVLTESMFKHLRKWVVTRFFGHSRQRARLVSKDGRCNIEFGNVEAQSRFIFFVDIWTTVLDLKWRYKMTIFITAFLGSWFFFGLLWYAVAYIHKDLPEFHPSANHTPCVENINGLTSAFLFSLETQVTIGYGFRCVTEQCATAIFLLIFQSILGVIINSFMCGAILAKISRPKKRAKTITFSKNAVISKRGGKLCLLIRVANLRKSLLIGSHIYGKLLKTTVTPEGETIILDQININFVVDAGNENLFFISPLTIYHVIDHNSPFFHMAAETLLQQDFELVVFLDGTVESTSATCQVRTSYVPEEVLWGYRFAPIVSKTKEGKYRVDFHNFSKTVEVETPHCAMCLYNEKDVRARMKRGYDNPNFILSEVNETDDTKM
Arbovirus anti – antivirals against arbovirus infection, primary screen, cell-based, full library, 10K replicate subset. arbovirus infection cell-based antiviral screen. inhibition, % at 10 µM. actives 0.37% (n = 200,000); in the data active = inhibition above about 30%
KCC2 secondary – KCC2 modulators in sodium-free buffer, confirmation, cell-based, HEK293 KCC2, thallium flux, secondary assay | shares compounds with KCC2 mod | FluoZin2 fluorescence; active compounds read high | normalised thallium flux (F/F0 slope) at 10 µM | actives 15% (n = 3,700) | AID 1713, 2009;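 active = thallium flux slope above the same plate's solvent-only control mean plus 3 SD; inconclusive = the two replicate wells disagree; inactive = no significant difference from solvent-only control wells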
KCC2 bumet counter – thallium flux persisting under bumetanide in KCC2 cells, confirmation, counter-screen for KCC2 modulator project, cell-based, HEK293 KCC2, FluoZin2, secondary assay 3. normalized thallium flux at 10 µM. HEK293-KCC2 + bumetanide/ouabain; active compounds read high. AID 1714, 2009. shares compounds with KCC2 mod. actives 49% (n = 3,700);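 active = thallium entry rate above the same plate's blocked-transporter control wells by more than 3 SD; inconclusive = the two repeat wells disagree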;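 also: raw slope of fluorescence over initial fluorescence between 10 and 20 s after thallium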
KCC2 sec2 – KCC2 modulators without ouabain present, confirmation, cell-based, HEK293 KCC2, thallium flux, FluoZin2, secondary assay 2. thallium flux FluoZin2 fluorescence; actives lie on both sides; F/F0 rise rate, 10–20 s post-thallium. actives 23% (n = 3,700). shares compounds with KCC2 mod. normalized thallium flux at 10 µM. AID 1715, 2009;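 active = thallium flux slope more than 3 SD above or below the plate's solvent-only control mean, mostly below; inconclusive = the two repeat wells disagreed; inactive = no significant shift from solvent-only controls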;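 also: raw slope with 0.1% DMSO as baseline and bumetanide as block control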
HEK293 Tl flux – thallium flux modulation in parental HEK cells, confirmation, counter-screen for KCC2 modulator project, cell-based, counterscreen 1; actives 46% (n = 3,700); thallium flux rate (normalised fluorescence) at 10 µM; HEK293 parental cells, thallium flux FluoZin2, ouabain; baseline-ratio fluorescence slope, 10–20 s after thallium; AID 1716, 2009; shares compounds with KCC2 mod;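 active = thallium flux rate significantly above the same plate's solvent-only control wells, beyond their mean plus 3 SD; inconclusive = the two replicate wells gave conflicting results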
KCC2 ouabain – KCC2 inhibitors and activators, ouabain retest, confirmation, HEK-KCC2 cells | shares compounds with KCC2 mod | raw Tl+ flux slope (below DMSO = inhibition, above = activation) at 10 µM | AID 1717, 2009 | actives 48% (n = 3,700) | HEK293-KCC2, thallium flux FluoZin2 fluorescence; bidirectional: low = inhibitor, high = activator;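 active = thallium flux slope beyond 3 SD from same-plate DMSO control mean in most replicates, usually higher, sometimes lower; inconclusive = repeat tests gave conflicting results; inactive = no significant difference from controls in most replicates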;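 also: slope of initial-normalized fluorescence between seconds 10 and 20 after thallium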
HEK293 Tl flux2 – native HEK Tl+ uptake effects, second counter-screen – HEK cells, counterscreen 2, counter-screen for KCC2 modulator project, confirmation; shares compounds with KCC2 mod; HEK293 parental, thallium flux FluoZin-2 fluorescence slope; thallium flux slope at 10 µM; actives 33% (n = 3,700); AID 1718, 2009;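 active = thallium flux slope above the same plate's solvent-control mean plus 3 SD in both duplicate wells; inconclusive = duplicate wells that disagreed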;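 also: run without ouabain in cells lacking the KCC2 cotransporter; slope of fluorescence scaled to its starting value between 10 and 20 s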
* hit, by the source's call; i = inactive; ? = inconclusive; / = no result shown. In the library only some 4% were active in any assay of this set; here they are far more common.

SMILES | Measles CPE | KCC2 mod | HSV augment | ROMK primary | Arbovirus anti | KCC2 secondary | KCC2 bumet counter | KCC2 sec2 | HEK293 Tl flux | KCC2 ouabain | HEK293 Tl flux2
CN(C(=O)COC(=O)c1ccc2ccccc2n1)C1CCS(=O)(=O)C1 (stereo unspecified) | / | 1.2 | i | 0.2 | 0 | / | / | / | / | / | /
CC1=NN(c2nc3ccccc3s2)C(O)(C(F)(F)F)C1 (stereo unspecified) | / | 5.8* | i | -0.14 | / | 0.0085 | 0.011* | 0.03 | 0.012* | ? | 0.013*
COc1ccc(-c2nnc(NC(=O)c3cc(Cl)ccc3Cl)o2)cc1 | 8 | 23* | i | / | -9 | 0.0072 | 0.055* | 0.044* | 0.039* | 0.05* | 0.031*
CC1OC(O[C@H]2CC[C@]3(C)C4C=C[C@]56OC[C@@]7(CC[C@@H](C)[C@H](C)C75)[C@H](O)C[C@@]6(C)[C@]4(C)CC[C@H]3C2(C)C)C(OC2OC(CO)C(O)C(O)C2OC2OCC(O)C(O)C2O)C(O)C1O (stereo partly specified) | / | 39* | / | / | / | 0.013* | 0.046* | 0.032 | 0.0085 | ? | 0.01
CC(C)Cn1c(-c2csc3ccccc23)n[nH]c1=S | / | 4.9* | / | / | 1 | 0.0062 | 0.019* | 0.034 | 0.018* | ? | 0.015*
Cc1ccc([N+](=O)[O-])c(-c2n[nH]c(=S)n2-c2cccc(Cl)c2)c1 | / | 7.1* | i | / | / | 0.014* | 0.032* | 0.037 | 0.012* | ? | 0.012*
N#Cc1ccsc1NC(=O)c1ccc(Cl)c([N+](=O)[O-])c1 | / | -5.3* | i | / | / | 0.0074 | 0.0048 | 0.022* | 0.0069 | ? | 0.0092
CC(C)n1c(SCC(=O)Nc2ccccc2N2CCOCC2)nc2c1c(=O)n(C)c(=O)n2C | 10 | / | i | / | -4 | 0.0065 | 0.0042 | 0.03 | 0.0075 | 0.018 | 0.0098
Cc1ccc(NC(=S)NNC(=O)c2ccc(N3CCOCC3)c([N+](=O)[O-])c2)cc1Cl | 15 | -2.8 | i | 1.4 | -2 | / | / | / | / | / | /
O=C(NC(=S)Nc1ccc(N2CCN(C(=O)c3ccccc3)CC2)cc1)c1cccs1 | / | 3.4* | i | -0.2 | -11 | 0.01 | 0.0097* | 0.033 | 0.01* | 0.02 | 0.012
Cn1c(C(=O)OC(C(=O)NC2CCCC2)c2cccnc2)cc2sccc21 (stereo unspecified) | 5 | -2.7* | i | / | -20 | 0.0083 | 0.0063 | 0.028 | 0.0075 | 0.045* | 0.011*
Cc1ccc2nc(NC(=S)NC(=O)c3ccco3)sc2c1 | 6 | 64* | i | 1.1 | -1 | 0.024* | 0.15* | 0.057* | 0.084* | 0.076* | 0.042*
COCCNc1cc(C)c(C#N)c2nc3ccccc3n12 | 5 | -0.88 | i | 0.5 | -2 | 0.01 | ? | 0.03 | 0.0071 | 0.034 | ?
COC(=O)c1cnn(-c2ccccc2)c1/C=N/NC(=S)Nc1ccccc1 | / | 9.2* | i | 0.41 | / | 0.0094 | 0.019* | 0.03 | 0.012* | 0.029* | 0.01
O=C(NC(=S)Nc1nc(-c2ccc(Br)cc2)cs1)c1ccco1 | / | 5.5* | i | 1.6 | -6 | 0.0063 | 0.0078* | 0.029 | 0.011* | 0.021 | 0.011*
CCN(CC)CCn1nc2c3c(cccc3c1=O)-c1ccccc1-2 | / | -0.1 | i | -0.31 | -21 | / | / | / | / | / | /
O=C(COc1ccc2ccccc2c1)Nc1nccs1 | / | -0.46 | i | -0.94 | 8 | / | / | / | / | / | /
COC(=O)C1=C[C@@H](C(=O)OC)[C@@H]2C3=C(C(=O)[C@@]2(C)NC(=O)c2ccccc2)[C@H](c2ccccc2)[C@@H]2C(=O)NC(=O)[C@@H]2[C@@H]3C1 | / | / | i | / | / | / | / | / | / | / | /
c1ccc(-c2ccc(-n3ccnc3)cc2)cc1 | 17 | / | i | 0.25 | -1 | 0.009 | 0.0055 | ? | 0.0035 | 0.017* | 0.01
Cc1ccc(NC(=S)N/C(=N/S(=O)(=O)c2ccccc2)c2ccccc2)cc1 | 24 | / | i | 0.83 | 10 | 0.02* | 0.03* | 0.038* | 0.024* | 0.031* | 0.026*
CC(C)c1nnc(NC(=O)C2CCN(S(=O)(=O)c3ccc(-n4cnnn4)cc3)CC2)s1 | / | 0.36 | i | -0.063 | -3 | / | / | / | / | / | /
O=C(c1cc(-c2ccc(O)cc2)on1)N1CCc2ccccc2C1 | 7 | -2.5 | i | / | -23 | / | / | / | / | / | /
COc1cccc(C(=O)N2CCN(C(=O)c3cccc(F)c3)CC2)c1 | 15 | 0.019 | i | / | 2 | / | / | / | / | / | /
COc1cc2c(c(OC)c1)C(c1ccncc1)CC(=O)N2 (stereo unspecified) | 16 | 0.13 | i | / | 2 | / | / | / | / | / | /
N=C1S/C(=C\c2ccc(-c3cccc(Cl)c3)o2)C(=O)N1c1nccs1 | 11 | 6.6* | i | / | -25 | 0.0073 | 0.0089* | 0.032 | 0.015* | 0.022 | 0.017*
SMILES | Measles CPE | KCC2 mod | HSV augment | ROMK primary | Arbovirus anti | KCC2 secondary | KCC2 bumet counter | KCC2 sec2 | HEK293 Tl flux | KCC2 ouabain | HEK293 Tl flux2
COc1ccc(-c2cc(CCCC(=O)N3CCN(c4ccc(OC)cc4)CC3)no2)cc1 | 3 | -0.93 | i | / | -7 | / | / | / | / | / | /
O=C(C[n+]1cc(-c2ccccc2)n2c1CCC2)Nc1nc(-c2ccccc2)cs1 | 8 | -1.2 | i | -1.4 | 0 | / | / | / | / | / | /
CN(C)C(=S)Nc1nc2ccccc2s1 | / | 69* | i | -1.4 | -3 | 0.017* | 0.089* | 0.034 | 0.032* | 0.059* | 0.017*
CCC(C)[C@@H](N)C(=O)N/N=C/c1ccc2ncccc2c1 (stereo partly specified) | 2 | 1.3 | i | / | -1 | / | / | / | / | / | /
O=C(NCC1OCCc2ccccc21)c1cc(COc2c(F)cccc2F)on1 (stereo unspecified) | / | -6* | i | -0.85 | 0 | 0.0055 | 0.0044 | ? | ? | 0.013* | 0.011
O=C1c2ccccc2C(Nc2ccc(S(=O)(=O)N3CCCCCC3)cc2)N1Cc1ccco1 (stereo unspecified) | 5 | -5.5* | i | / | -8 | 0.0088 | 0.0052 | 0.033 | 0.007 | 0.016* | 0.01
Cc1c(NS(=O)(=O)c2ccc(N(C)C3CCCCC3)c([N+](=O)[O-])c2)c(=O)n(-c2ccccc2)n1C | 29 | -2.6 | i | / | -23 | / | / | / | / | / | /
Cc1cc(C)cc(N(CC(=O)NCCSc2ccccn2)S(=O)(=O)c2ccccc2)c1 | 5 | -0.99 | i | / | -5 | / | / | / | / | / | /
